Measurements: the supplement of paper PMC11732987, “Enantioselective OTUD7B fragment discovery through chemoproteomics screening and high-throughput optimisation” (Communications Chemistry, 2025)

Legend:
Assay in all cases: log2 ratio of Biotin-Ahx-Ub-VS probe labelling (fragment/DMSO); higher = less target engagement (more negative = stronger competition), active = hit call of the paper (q ≤ 0.05, log2 ratio ≤ -1)
Conditions in all cases: compound concentration: 200 uM; treatment time: 3 h
USP19 = target: T1, USP19 (UniProt O94966)
T1 sequence (whole entry): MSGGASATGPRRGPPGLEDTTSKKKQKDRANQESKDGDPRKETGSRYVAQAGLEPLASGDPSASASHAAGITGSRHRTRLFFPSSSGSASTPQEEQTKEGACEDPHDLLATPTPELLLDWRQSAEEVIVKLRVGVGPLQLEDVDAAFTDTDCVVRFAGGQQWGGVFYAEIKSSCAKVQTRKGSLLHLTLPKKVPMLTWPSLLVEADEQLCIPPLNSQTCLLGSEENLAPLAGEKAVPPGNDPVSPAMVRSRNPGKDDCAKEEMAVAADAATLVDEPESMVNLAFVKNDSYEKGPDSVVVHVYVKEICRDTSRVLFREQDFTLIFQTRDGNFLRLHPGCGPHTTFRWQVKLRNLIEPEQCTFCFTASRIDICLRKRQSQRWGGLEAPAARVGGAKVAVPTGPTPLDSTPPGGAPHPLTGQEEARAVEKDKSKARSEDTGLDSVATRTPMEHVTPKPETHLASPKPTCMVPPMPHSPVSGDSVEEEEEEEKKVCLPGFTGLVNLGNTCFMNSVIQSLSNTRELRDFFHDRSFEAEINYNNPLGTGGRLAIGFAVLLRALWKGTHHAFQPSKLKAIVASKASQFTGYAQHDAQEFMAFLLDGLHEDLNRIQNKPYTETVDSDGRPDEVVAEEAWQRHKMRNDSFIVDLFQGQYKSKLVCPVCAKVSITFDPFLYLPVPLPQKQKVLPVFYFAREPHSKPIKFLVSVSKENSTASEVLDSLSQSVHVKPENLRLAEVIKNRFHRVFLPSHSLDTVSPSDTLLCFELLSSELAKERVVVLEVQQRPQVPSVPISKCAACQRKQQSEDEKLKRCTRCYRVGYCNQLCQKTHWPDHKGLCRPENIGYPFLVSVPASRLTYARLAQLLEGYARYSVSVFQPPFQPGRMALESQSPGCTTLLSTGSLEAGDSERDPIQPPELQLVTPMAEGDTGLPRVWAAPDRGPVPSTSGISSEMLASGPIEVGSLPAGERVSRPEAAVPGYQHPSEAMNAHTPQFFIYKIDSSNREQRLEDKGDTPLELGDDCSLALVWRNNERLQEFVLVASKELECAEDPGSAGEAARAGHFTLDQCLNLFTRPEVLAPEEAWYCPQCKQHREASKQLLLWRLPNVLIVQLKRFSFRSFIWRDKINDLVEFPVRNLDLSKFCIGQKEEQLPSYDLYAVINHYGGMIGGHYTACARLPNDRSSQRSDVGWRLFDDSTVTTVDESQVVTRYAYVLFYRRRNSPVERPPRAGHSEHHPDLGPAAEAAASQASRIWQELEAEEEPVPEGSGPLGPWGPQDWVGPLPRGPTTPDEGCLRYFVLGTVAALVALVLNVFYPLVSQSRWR
Method in brief: (§1)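 Triplicate samples of HEK293T lysate, 495 µg each, received fragment at 200 µM or vehicle for 3 h, followed by Biotin-Ahx-Ub-VS (0.5 µM final) for 1 h. After NeutrAvidin enrichment of labelled DUBs and LysC/trypsin digestion, peptides were run by diaPASEF LC-MS/MS. The values are average log2 fragment/vehicle ratios from global-median-normalised Spectronaut label-free quantities, tested by unpaired t-test on proteins having ≥2 unique peptides.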

USP24 = USP24 (UniProt Q9UPU5)
Method in brief: as §1

USP25 = target: T2, USP25 (UniProt Q9UHP3)
T2 sequence (whole entry): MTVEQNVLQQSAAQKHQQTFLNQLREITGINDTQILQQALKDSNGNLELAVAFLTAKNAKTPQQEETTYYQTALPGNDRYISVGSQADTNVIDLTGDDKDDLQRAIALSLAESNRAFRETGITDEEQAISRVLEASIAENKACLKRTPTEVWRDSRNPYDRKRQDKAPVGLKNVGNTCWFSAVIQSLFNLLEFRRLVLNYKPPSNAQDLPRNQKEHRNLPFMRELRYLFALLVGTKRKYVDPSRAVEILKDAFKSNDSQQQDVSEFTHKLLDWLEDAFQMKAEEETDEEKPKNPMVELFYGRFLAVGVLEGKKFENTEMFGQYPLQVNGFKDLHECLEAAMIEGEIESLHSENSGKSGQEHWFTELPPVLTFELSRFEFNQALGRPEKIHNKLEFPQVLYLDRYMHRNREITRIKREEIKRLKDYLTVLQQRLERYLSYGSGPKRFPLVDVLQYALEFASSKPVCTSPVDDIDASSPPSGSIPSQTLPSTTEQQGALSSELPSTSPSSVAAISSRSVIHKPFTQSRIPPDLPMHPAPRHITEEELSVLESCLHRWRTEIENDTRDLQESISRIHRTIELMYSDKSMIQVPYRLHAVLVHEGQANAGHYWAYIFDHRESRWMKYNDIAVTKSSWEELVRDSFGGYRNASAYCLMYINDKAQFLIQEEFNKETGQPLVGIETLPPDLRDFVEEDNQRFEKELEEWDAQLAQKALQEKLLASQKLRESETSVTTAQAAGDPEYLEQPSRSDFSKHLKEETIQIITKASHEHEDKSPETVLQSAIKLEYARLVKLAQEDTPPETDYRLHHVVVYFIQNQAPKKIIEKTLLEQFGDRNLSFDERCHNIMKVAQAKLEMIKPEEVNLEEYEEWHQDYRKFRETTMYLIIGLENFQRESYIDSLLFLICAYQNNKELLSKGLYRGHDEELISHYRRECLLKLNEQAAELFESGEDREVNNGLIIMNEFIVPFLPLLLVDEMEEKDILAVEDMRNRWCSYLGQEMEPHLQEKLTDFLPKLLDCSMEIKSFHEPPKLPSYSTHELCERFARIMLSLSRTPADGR
Method in brief: as §1

USP28 = target: T3, USP28 (UniProt Q96RU2)
T3 sequence (whole entry): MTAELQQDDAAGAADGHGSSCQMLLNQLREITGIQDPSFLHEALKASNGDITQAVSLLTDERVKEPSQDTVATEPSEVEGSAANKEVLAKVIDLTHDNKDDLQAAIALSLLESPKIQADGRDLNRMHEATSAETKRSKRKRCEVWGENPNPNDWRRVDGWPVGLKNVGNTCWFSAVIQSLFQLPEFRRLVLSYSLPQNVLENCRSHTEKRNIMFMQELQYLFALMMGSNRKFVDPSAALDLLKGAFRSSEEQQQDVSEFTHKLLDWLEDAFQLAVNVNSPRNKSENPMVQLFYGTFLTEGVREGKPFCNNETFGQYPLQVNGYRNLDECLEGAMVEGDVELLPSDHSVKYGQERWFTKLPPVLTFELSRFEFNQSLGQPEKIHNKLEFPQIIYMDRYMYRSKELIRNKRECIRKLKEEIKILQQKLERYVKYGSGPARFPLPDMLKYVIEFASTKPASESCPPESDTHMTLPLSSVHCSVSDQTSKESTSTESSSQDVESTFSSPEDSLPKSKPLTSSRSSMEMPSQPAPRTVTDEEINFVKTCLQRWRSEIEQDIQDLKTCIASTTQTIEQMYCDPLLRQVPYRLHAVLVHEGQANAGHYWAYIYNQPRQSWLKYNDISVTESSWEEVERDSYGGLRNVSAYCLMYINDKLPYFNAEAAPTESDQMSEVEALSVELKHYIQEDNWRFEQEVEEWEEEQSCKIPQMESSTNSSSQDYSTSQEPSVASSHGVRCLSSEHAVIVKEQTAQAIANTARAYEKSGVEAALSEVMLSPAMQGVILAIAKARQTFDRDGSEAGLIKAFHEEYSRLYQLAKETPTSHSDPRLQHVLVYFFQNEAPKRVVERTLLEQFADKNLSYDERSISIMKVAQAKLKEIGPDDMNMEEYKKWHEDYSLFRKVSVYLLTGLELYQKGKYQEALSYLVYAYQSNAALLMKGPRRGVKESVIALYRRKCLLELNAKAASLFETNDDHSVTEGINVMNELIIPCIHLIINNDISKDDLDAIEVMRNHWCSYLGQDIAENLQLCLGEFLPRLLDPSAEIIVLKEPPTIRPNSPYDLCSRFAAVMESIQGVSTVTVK
Method in brief: as §1

Measured: log2 ratio of Biotin-Ahx-Ub-VS probe labelling

Sequence of USP24 (Q9UPU5 whole entry): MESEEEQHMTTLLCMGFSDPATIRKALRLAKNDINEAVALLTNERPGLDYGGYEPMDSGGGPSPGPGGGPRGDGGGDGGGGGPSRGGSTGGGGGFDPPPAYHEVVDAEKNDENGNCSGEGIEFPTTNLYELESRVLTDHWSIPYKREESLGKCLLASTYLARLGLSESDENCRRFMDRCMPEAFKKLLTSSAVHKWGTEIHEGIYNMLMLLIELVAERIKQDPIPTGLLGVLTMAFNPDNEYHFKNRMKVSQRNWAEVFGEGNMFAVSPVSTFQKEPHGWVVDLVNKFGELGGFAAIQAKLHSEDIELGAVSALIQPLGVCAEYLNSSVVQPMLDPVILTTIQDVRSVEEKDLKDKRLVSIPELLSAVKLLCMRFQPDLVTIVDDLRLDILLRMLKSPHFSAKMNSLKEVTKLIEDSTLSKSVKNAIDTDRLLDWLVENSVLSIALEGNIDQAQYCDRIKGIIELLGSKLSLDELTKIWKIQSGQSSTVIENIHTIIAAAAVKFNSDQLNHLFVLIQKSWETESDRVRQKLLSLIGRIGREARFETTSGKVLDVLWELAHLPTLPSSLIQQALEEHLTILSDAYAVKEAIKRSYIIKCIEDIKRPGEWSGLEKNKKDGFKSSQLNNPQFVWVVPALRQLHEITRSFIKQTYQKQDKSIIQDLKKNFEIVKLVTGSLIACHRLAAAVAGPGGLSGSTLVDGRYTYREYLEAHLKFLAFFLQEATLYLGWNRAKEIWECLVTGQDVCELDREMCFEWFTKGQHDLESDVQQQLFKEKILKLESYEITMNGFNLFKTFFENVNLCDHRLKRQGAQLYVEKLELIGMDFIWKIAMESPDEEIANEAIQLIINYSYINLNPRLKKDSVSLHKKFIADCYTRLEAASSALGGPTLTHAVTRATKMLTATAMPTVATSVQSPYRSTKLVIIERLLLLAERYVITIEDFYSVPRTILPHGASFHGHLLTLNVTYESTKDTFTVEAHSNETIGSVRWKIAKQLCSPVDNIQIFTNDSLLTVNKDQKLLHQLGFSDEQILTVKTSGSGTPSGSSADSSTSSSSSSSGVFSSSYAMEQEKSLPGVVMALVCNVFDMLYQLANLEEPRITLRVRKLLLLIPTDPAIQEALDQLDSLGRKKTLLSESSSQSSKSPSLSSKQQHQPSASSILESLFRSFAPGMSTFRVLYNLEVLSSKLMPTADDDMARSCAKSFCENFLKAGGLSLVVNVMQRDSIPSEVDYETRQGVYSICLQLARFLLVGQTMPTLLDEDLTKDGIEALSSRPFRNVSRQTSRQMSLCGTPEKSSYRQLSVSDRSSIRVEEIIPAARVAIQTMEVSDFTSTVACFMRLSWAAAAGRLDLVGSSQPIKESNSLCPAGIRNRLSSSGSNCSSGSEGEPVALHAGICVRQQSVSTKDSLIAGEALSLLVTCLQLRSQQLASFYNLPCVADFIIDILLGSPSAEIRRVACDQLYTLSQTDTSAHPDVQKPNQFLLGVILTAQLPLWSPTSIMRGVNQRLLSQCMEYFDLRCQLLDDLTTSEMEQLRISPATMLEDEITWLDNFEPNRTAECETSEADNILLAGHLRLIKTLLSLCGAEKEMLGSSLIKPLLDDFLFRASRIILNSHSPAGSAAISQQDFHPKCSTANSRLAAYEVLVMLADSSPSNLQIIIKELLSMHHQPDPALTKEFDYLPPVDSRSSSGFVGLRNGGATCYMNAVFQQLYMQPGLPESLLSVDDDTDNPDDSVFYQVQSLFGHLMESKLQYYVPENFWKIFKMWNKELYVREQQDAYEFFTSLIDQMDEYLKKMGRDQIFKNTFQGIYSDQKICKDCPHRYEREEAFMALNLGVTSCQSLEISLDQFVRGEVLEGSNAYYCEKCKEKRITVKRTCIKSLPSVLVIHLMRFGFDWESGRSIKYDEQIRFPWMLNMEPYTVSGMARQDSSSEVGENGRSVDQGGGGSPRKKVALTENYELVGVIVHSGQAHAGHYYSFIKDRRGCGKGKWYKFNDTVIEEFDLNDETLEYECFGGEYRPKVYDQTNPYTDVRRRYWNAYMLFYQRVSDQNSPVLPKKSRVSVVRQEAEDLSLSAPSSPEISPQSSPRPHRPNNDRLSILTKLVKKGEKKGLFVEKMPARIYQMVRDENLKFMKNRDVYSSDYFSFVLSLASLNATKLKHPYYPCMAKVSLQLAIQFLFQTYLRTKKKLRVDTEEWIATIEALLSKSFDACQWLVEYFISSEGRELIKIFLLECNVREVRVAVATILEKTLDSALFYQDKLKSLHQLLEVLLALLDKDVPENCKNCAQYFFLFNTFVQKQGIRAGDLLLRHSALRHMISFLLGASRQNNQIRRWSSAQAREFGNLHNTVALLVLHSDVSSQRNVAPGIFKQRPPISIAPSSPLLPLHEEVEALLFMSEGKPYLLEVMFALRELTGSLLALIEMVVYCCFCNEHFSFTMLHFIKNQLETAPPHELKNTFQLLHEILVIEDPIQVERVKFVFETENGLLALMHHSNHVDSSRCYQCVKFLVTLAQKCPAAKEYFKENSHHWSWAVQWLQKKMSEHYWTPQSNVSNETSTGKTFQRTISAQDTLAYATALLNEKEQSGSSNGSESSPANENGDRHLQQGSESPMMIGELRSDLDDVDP

O=C(CCl)N1CCCCCC1c1ncon1 (centres undefined)
inactive: USP19 -0.0696 | USP24 -0.257 | USP25 -0.435 | USP28 -0.35
